Results published in article PMC7862700, “An all-to-all approach to the identification of sequence-specific readers for epigenetic DNA modifications on cytosine”.

Columns and labels:
Experiment in all cases: DAPPL (digital affinity profiling via proximity ligation, sequencing); 10 mM Tris-HCl pH 7.5, 50 mM NaCl, 1 mM DTT, 4% glycerol, room temperature, 30 min; GST-TFs on glutathione beads, 16-mer random dsDNA library, 0.1% formaldehyde crosslink after washing; high values mean tight binding
FLI1 = molecular target: T1, FLI1 (Homo sapiens, UniProt Q01543 1-452); conditions: protein: recombinant; tags: N-terminal GST; dsDNA, one strand shown
T1 sequence: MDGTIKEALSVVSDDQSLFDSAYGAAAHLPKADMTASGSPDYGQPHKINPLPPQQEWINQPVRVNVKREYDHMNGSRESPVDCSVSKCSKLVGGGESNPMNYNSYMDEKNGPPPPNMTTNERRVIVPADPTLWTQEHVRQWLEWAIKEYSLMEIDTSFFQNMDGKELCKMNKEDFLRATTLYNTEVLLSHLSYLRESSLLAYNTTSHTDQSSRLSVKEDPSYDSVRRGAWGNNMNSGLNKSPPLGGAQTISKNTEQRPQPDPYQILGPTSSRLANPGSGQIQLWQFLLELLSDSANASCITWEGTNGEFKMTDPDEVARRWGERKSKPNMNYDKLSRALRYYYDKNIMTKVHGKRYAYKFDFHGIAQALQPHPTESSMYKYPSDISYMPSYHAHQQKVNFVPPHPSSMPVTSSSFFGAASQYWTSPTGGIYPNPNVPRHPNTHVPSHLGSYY
Procedure, shortened: (§1)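 A tag-only sample was pooled with DNA-barcoded human transcription factors that had been expressed in yeast as GST fusions and captured on glutathione beads. The pools were incubated for 30 min at room temperature with 200 nmole of a random double-stranded 16-mer DNA library in Tris/NaCl/DTT/glycerol buffer, then washed, crosslinked with 0.1% formaldehyde, proximity-ligated (BsaI/T4 ligase, 1 h, 37 °C), PCR-amplified and sequenced on an Illumina NextSeq500. Binding signal is each hexamer's read frequency for a factor divided by its frequency for the tag-only sample.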

ELK1 = molecular target: T2, ELK1 (Homo sapiens, UniProt P19419 1-428); conditions: protein: recombinant; tags: N-terminal GST; dsDNA, one strand shown
T2 sequence: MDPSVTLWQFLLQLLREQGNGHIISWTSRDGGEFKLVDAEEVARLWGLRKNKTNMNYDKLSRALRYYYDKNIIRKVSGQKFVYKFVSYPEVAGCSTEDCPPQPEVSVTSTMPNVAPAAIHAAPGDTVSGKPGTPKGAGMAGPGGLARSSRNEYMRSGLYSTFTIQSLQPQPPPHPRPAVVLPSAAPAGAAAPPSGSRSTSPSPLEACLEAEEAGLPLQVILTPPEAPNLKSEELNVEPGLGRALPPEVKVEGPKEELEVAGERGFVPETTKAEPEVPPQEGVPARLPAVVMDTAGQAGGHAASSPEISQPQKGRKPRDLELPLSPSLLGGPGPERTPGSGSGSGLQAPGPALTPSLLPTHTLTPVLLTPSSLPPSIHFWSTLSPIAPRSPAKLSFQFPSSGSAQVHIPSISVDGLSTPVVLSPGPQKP
Procedure, shortened: as §1

GABPA = molecular target: T3, GABPA (Homo sapiens, UniProt Q06546 1-454); conditions: protein: recombinant; tags: N-terminal GST; dsDNA, one strand shown
T3 sequence: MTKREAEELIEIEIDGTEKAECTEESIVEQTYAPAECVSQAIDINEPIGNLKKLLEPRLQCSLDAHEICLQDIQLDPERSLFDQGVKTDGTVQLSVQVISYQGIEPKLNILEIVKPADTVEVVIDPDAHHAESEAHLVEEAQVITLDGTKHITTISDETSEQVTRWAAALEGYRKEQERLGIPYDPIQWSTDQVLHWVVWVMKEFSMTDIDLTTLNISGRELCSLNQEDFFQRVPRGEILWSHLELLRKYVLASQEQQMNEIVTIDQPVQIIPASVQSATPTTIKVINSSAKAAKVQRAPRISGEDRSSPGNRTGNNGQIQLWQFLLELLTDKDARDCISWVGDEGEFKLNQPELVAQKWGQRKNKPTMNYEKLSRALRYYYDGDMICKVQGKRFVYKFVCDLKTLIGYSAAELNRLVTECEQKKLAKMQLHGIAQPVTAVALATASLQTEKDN
Procedure, shortened: as §1

ERG = molecular target: T4, ERG (Homo sapiens, UniProt P11308 1-479); conditions: protein: recombinant; tags: N-terminal GST; dsDNA, one strand shown
T4 sequence: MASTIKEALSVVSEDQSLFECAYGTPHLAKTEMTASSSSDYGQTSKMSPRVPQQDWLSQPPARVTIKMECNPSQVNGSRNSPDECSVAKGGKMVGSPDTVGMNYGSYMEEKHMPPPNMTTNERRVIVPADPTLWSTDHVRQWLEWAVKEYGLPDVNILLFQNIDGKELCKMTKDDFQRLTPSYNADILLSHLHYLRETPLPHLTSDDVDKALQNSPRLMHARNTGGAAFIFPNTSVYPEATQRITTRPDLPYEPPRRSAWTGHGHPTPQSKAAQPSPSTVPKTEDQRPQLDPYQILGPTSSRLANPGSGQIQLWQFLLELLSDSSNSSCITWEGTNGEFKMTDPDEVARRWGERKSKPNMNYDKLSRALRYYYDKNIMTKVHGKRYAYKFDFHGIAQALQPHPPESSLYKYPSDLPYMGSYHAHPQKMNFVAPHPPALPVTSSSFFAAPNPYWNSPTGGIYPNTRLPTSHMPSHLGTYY
Procedure, shortened: as §1

ELF1 = ELF1 (Homo sapiens, UniProt P32519 1-619); conditions: protein: recombinant; tags: N-terminal GST; dsDNA, one strand shown
Chain of ELF1 (P32519 whole entry): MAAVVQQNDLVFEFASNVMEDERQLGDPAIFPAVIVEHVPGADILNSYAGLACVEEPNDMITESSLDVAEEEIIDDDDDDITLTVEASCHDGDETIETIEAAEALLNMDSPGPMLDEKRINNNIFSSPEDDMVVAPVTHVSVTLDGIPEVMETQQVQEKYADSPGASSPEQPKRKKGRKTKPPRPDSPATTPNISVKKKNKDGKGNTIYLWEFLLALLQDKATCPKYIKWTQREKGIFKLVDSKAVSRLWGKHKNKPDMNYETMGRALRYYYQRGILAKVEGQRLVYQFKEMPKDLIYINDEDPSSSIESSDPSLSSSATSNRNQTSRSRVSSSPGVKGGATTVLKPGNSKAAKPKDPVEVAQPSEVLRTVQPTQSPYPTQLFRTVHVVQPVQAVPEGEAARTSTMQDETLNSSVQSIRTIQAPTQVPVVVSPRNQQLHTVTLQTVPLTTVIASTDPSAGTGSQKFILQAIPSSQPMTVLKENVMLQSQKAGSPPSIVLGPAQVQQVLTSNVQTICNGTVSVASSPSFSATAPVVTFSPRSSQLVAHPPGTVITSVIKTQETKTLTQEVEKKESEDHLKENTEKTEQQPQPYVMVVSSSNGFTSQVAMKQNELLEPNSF
Procedure, shortened: as §1

EHF = molecular target: T5, EHF (Homo sapiens, UniProt Q9NZC4 1-300); conditions: protein: recombinant; tags: N-terminal GST; dsDNA, one strand shown
T5 sequence: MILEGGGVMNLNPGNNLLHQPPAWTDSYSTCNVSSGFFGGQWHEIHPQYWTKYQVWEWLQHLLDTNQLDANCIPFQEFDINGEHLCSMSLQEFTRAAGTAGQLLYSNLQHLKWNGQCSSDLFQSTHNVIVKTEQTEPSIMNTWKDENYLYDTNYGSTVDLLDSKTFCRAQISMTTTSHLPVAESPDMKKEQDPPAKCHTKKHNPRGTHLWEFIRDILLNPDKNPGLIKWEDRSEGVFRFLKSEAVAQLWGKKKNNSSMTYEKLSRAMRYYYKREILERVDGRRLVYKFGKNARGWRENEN
Procedure, shortened: as §1

SPI1 = SPI1 (Homo sapiens, UniProt P17947 1-270); conditions: protein: recombinant; tags: N-terminal GST; dsDNA, one strand shown
Procedure, shortened: as §1

SPIB = SPIB (Homo sapiens, UniProt Q01892 1-262); conditions: protein: recombinant; tags: N-terminal GST; dsDNA, one strand shown
Chain of SPIB (Q01892 whole entry): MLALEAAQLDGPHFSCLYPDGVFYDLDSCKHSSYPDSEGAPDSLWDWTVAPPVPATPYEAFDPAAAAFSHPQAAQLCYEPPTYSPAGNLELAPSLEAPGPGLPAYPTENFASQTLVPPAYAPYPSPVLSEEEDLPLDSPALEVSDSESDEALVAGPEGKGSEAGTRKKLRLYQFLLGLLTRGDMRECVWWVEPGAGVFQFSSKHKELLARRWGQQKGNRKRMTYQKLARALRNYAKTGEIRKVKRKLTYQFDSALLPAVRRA
Procedure, shortened: as §1

ELK3 = molecular target: T6, ELK3 (Homo sapiens, UniProt P41970 1-407); conditions: protein: recombinant; tags: N-terminal GST; dsDNA, one strand shown
T6 sequence: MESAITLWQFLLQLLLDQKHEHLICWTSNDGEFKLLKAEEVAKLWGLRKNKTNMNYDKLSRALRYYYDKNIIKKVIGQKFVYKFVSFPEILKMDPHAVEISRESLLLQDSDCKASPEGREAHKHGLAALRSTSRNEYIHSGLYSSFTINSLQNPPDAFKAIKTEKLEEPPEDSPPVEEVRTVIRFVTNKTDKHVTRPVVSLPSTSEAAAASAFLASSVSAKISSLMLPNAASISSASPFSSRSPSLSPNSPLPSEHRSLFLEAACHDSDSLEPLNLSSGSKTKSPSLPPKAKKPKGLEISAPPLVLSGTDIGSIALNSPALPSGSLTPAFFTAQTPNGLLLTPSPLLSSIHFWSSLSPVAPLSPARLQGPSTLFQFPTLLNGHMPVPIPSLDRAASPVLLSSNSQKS
Procedure, shortened: as §1

FEV = molecular target: T7, FEV (Homo sapiens, UniProt Q99581 1-238); conditions: protein: recombinant; tags: N-terminal GST; dsDNA, one strand shown
T7 sequence: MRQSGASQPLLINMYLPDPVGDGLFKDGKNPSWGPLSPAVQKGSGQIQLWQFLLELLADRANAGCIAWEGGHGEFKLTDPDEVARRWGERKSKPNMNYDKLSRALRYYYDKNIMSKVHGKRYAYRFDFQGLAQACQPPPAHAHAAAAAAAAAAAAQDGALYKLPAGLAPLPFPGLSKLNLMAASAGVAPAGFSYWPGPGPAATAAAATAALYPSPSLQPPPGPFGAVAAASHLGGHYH
Procedure, shortened: as §1

ETV5 = ETV5 (Homo sapiens, UniProt P41161 1-510); conditions: protein: recombinant; tags: N-terminal GST; dsDNA, one strand shown
Chain of ETV5 (P41161 whole entry): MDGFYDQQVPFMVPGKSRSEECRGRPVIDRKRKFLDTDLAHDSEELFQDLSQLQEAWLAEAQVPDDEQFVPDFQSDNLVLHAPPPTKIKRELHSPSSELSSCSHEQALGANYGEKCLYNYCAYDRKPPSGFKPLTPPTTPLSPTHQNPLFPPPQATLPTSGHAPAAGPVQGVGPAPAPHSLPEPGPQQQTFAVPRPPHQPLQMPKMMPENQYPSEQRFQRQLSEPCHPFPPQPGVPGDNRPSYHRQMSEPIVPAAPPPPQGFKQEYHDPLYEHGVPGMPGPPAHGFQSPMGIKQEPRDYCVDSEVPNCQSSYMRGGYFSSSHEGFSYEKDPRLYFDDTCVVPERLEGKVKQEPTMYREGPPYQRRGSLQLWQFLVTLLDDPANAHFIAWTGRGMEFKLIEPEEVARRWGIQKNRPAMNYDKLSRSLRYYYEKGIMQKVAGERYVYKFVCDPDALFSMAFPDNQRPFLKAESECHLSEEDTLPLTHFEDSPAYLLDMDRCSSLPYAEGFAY
Procedure, shortened: as §1

HSF1 = HSF1 (Homo sapiens, UniProt Q00613 1-529); conditions: protein: recombinant; tags: N-terminal GST; chain copies: 3; dsDNA, one strand shown
Chain of HSF1 (Q00613 whole entry): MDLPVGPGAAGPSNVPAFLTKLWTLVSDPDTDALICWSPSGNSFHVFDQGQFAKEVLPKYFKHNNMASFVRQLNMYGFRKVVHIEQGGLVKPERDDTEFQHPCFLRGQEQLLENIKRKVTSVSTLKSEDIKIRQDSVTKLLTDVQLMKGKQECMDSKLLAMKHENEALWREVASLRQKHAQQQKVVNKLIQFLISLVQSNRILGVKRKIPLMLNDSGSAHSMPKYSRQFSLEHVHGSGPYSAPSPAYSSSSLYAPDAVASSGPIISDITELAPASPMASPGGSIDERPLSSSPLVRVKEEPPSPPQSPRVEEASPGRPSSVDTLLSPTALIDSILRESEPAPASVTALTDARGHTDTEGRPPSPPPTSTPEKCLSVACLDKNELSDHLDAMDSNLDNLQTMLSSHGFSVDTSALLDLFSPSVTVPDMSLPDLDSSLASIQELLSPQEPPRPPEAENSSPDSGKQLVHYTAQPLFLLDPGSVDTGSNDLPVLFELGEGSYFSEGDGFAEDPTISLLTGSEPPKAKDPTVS
Procedure, shortened: as §1

SPIC = molecular target: T8, SPIC (Homo sapiens, UniProt Q8N5J4 1-248); conditions: protein: recombinant; tags: N-terminal GST; dsDNA, one strand shown
T8 sequence: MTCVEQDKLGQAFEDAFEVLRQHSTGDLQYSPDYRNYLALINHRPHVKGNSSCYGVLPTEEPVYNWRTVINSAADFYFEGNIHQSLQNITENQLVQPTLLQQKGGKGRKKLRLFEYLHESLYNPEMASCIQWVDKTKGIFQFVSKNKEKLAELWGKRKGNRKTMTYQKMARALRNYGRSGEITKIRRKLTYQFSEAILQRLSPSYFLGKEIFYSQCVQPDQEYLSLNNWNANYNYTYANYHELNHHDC
Procedure, shortened: as §1

ELF4 = ELF4 (Homo sapiens, UniProt Q99607 1-663); conditions: protein: recombinant; tags: N-terminal GST; dsDNA, one strand shown
Chain of ELF4 (Q99607 whole entry): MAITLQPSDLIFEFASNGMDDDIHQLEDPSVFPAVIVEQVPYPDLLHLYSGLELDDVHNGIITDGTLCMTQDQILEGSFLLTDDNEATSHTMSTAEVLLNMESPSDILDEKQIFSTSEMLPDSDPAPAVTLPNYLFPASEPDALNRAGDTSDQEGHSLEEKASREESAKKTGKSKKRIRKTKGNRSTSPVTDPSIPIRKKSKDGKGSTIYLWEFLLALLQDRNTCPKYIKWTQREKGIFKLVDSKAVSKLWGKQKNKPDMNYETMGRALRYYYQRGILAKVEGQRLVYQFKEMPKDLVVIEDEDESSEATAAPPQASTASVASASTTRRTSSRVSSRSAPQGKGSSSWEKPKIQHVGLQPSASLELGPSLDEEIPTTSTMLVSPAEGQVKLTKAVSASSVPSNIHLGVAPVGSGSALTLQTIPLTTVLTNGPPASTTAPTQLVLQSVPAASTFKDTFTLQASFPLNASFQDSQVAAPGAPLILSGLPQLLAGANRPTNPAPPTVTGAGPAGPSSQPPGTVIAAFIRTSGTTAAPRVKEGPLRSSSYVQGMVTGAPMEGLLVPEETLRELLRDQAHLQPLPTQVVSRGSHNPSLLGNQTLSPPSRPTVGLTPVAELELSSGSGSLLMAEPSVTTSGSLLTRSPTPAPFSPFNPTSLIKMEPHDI
Procedure, shortened: as §1

ELK4 = molecular target: T9, ELK4 (Homo sapiens, UniProt P28324-2 1-405); conditions: protein: recombinant; tags: N-terminal GST; dsDNA, one strand shown
T9 sequence: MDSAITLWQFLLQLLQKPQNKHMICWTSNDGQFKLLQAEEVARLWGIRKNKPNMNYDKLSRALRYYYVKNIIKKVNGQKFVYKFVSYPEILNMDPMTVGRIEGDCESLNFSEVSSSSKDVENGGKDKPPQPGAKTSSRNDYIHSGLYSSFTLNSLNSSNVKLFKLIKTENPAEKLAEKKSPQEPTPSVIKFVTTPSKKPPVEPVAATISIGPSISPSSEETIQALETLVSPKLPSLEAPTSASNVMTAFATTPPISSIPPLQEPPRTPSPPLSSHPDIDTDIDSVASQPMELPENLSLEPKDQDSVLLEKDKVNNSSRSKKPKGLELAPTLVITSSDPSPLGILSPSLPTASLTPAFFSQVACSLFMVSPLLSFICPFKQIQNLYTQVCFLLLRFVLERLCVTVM
Procedure, shortened: as §1

ETV2 = molecular target: T10, ETV2 (Homo sapiens, UniProt O00321 1-342); conditions: protein: recombinant; tags: N-terminal GST; dsDNA, one strand shown
T10 sequence: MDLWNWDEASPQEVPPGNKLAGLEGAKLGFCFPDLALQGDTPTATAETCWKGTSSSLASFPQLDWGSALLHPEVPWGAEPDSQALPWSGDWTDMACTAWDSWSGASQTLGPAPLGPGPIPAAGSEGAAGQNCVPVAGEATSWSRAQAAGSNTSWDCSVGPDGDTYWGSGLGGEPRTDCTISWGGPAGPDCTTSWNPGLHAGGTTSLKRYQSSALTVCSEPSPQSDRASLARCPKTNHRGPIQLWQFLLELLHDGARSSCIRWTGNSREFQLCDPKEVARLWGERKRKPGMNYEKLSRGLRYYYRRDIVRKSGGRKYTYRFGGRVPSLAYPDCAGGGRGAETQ
Procedure, shortened: as §1

ELF3 = molecular target: T11, ELF3 (Homo sapiens, UniProt P78545 1-371); conditions: protein: recombinant; tags: N-terminal GST; dsDNA, one strand shown
T11 sequence: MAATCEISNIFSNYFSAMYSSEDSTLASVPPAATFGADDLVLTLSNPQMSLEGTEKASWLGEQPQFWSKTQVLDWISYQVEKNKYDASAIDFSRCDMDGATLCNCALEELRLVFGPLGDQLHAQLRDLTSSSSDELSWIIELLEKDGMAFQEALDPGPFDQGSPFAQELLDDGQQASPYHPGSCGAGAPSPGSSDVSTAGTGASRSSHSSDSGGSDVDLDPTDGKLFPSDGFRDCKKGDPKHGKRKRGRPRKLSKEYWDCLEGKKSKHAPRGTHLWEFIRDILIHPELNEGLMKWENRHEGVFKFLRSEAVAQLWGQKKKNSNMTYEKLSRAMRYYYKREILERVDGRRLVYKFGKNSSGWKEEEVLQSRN
Procedure, shortened: as §1

CRX = CRX (Homo sapiens, UniProt O43186 1-299); conditions: protein: recombinant; tags: N-terminal GST; dsDNA, one strand shown
Chain of CRX (O43186 whole entry): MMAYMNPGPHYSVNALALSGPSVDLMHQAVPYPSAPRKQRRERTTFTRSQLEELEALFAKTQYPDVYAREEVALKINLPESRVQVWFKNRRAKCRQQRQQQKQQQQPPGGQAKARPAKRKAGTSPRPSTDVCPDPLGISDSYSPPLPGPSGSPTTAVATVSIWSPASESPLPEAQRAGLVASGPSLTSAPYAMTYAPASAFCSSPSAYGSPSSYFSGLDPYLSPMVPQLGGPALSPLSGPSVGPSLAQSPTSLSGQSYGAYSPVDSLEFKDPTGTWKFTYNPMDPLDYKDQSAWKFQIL
Procedure, shortened: as §1

ETV1 = ETV1 (Homo sapiens, UniProt P50549 1-477); conditions: protein: recombinant; tags: N-terminal GST; dsDNA, one strand shown
Chain of ETV1 (P50549 whole entry): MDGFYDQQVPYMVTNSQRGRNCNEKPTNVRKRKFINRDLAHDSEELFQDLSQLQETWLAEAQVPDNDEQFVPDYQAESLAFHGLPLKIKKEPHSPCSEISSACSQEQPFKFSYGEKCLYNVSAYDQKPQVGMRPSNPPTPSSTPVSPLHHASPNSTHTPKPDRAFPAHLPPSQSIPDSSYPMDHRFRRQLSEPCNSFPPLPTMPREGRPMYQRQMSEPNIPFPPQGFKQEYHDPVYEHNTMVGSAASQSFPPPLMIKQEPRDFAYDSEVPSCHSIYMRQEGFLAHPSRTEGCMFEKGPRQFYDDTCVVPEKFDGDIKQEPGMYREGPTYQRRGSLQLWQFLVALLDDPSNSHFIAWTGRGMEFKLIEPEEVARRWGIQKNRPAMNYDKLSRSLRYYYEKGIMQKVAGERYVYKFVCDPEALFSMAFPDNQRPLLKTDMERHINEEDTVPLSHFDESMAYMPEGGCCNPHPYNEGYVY
Procedure, shortened: as §1

## ATTATT
FLI1
  binding signal: 1.14 fold enrichment (6-mer frequency, TF over GST control)
ELK1
  binding signal: 1.17 fold enrichment (6-mer frequency, TF over GST control)
GABPA
  binding signal: 1.1 fold enrichment (6-mer frequency, TF over GST control)
ERG
  binding signal: 1.17 fold enrichment (6-mer frequency, TF over GST control)
ELF1
  binding signal: 1.13 fold enrichment (6-mer frequency, TF over GST control)
EHF
  binding signal: 1.16 fold enrichment (6-mer frequency, TF over GST control)
SPI1
  binding signal: 1.02 fold enrichment (6-mer frequency, TF over GST control)
SPIB
  binding signal: 1.12 fold enrichment (6-mer frequency, TF over GST control)
ELK3
  binding signal: 1.14 fold enrichment (6-mer frequency, TF over GST control)
FEV
  binding signal: 1.15 fold enrichment (6-mer frequency, TF over GST control)
ETV5
  binding signal: 1.17 fold enrichment (6-mer frequency, TF over GST control)
HSF1
  binding signal: 1.8 fold enrichment (6-mer frequency, TF over GST control)
SPIC
  binding signal: 1.2 fold enrichment (6-mer frequency, TF over GST control)
ELF4
  binding signal: 1.24 fold enrichment (6-mer frequency, TF over GST control)
ELK4
  binding signal: 1.23 fold enrichment (6-mer frequency, TF over GST control)
ETV2
  binding signal: 1.11 fold enrichment (6-mer frequency, TF over GST control)
ELF3
  binding signal: 1.1 fold enrichment (6-mer frequency, TF over GST control)
CRX
  binding signal: 2.37 fold enrichment (6-mer frequency, TF over GST control)
ETV1
  binding signal: 1.29 fold enrichment (6-mer frequency, TF over GST control)
